# Test: Cell Proliferation Assay against the HBL1 Cell Line (AID 651646);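 also: cells exposed to compound for 48 h before reading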
# Conditions: HBL1 DLBCL cells; at 46.1 µM (top of the series) unless noted
# Text: One class of targeted therapeutics showing early clinical success in killing of ABC DLBCL lines are small molecule inhibitors of the Bruton tyrosine kinase (BTK) 11.
# Prior to any combination assays, using an NCATS developed oncology compound library called the Mechanism of Interrogation Plate (MIPE), two well studied ABC DLBCL lines (TMD8 and HBL1) were screened using a cell viability assay (CellTiterGlo) and a 12-point titration series for each single agent. These initial experiments offered insight into the concentration range that offered the best coverage of activity and non-activity to assure relevant data is generated. In addition to the viability signature associated with this library, we examined the apoptotic response of each agent versus the TMD8 line as judged by caspase 3/7 activation. Activity was assayed at both 8 and 16 hour time-points to gain an appreciation of which agents induced an apoptotic response in a reasonable timeframe from a therapeutic exposure perspective. MIPE was also assayed for single agent viability in a human mesenchymal stem cell (hMSC) line as a surrogate of each library member's potential therapeutic index.
# A total of 500 log growing HBL1 cells are seeded per well in 5 uL of a RPMI with glutamine (or Glutamax), without phenol red plus 5% FBS and 1X Pen/Strep into 1536 -solid white high base tissue culture treated Greiner One Bio Plates (789173-F) using a multidrop combi dispenser and a small sterile cassette. Compounds and controls totaling 23nL per well (negative control DMSO and positive control 9.2 uM Bortezomib-final) are immediately added to the plates using a 1536 head pin tool from Kalypsys. The plates are then covered with stainless steel gasket lids from Kalypsys and incubated for 48 hours at 37C under 95% relative humidity with 5% CO2. After 48 hours, the plates are removed and allowed to reach room temperature before 3 uL of Cell Titer Glo reagent (Promega) is added using an Aurora Flying Reagent Dispenser Bioraptor. The plates are then spun at 1000 rpms to remove bubbles and incubated for 15 minutes at room temperature before read on a ViewLux using a luminescent filter with a 10 second exposure. The relative luciferase units are used to calculated percent activity using DMSO as 100% and Bortezomib as 0%.
row,SMILES,"viability, percent of control"
1,Cc1c(C(=O)Nc2cccc(C(F)(F)F)c2)cc(-c2ccccc2)n1CCCN1CCOCC1,18.7%
2,COc1cc2c(cc1O)CC[C@@H]1[C@@H]2CC[C@]2(C)[C@@H](O)CC[C@@H]12,37.3%
3,O=C(Oc1ccc([N+](=O)[O-])cc1)N1CCC(C(O)(c2ccc3c(c2)OCO3)c2ccc3c(c2)OCO3)CC1,72%
4,CC(C)[C@]12O[C@H]1[C@@H]1O[C@]13[C@]1(O[C@H]1C[C@H]1C4=C(CC[C@@]13C)C(=O)OC4)[C@@H]2O,35%
5,CC1CC(C)C(=O)C(C(O)CC2CC(=O)NC(=O)C2)C1 (stereo unspecified),43.6% [at 92.2 µM]
6,COc1ccc2c(c[n+](C)c3c4cc5c(cc4ccc23)OCO5)c1OC,4.88%
7,Cc1nc(-c2ccc(-c3ccc(C(=O)N4CCc5cc6c(cc54)C4(CCN(C)CC4)CO6)cc3)c(C)c2)no1,1.18%
8,Nc1nc(-c2nn(Cc3ccccc3F)c3ncccc23)nc(N)c1N1CCOCC1,114%
9,CC(=O)Nc1ccc(OC[C@](C)(O)C(=O)Nc2ccc([N+](=O)[O-])c(C(F)(F)F)c2)cc1,96.7%
10,C=CCON=C(C[C@H]1O[C@@H]2O[C@]3(C)CC[C@@H]4[C@H](C)CC[C@@H]([C@H]1C)[C@@]24OO3)[C@H]1O[C@@H]2O[C@]3(C)CC[C@H]4[C@H](C)CC[C@@H]([C@@H]1C)[C@@]24OO3,30.4%
11,Cc1ccccc1-n1c(Cn2cnc3c(N)ncnc32)nc2cccc(C)c2c1=O,62.6%
